# Test results reported in the supplement of paper PMC12645437, “Orthogonal IMiD-Degron Pairs Induce Selective Protein Degradation in Cells” (ACS Chemical Biology, 2025).
# The full ranking holds about 8,300 sequences; the median of “log2 fold change of degron read counts, EGFP-low vs EGFP+ sorted cells (limma voom), compound-induced degradation” is about -1.1, and the highest 2% start at about 3.2. The sample as a whole holds a higher share of the highest values than the screen did.
# Target: T1, CRBN, Q96SW2
# T1 chain: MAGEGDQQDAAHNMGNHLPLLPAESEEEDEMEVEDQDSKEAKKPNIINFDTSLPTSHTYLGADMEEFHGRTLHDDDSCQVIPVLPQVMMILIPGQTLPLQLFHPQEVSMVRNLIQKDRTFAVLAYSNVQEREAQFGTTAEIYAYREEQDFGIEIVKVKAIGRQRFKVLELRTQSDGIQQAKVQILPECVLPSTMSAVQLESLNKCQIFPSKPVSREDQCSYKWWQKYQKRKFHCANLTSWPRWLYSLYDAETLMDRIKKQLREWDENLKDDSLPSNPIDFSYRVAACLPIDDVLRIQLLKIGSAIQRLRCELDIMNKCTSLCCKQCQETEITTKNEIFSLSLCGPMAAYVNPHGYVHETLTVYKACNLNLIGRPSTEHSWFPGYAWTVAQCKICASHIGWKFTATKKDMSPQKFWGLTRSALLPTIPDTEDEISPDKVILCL
# Experiment: log2 fold change of degron read counts, EGFP-low vs EGFP+ sorted cells (limma voom), compound-induced degradation; higher = more compound-induced degradation of the degron-EGFP fusion; degrons are variants of IKZF1/3 zinc finger 2; compound dose not given here
# Settings: Jurkat, 18 h
# [1] = compound: compound 19 (5-tert-butyl-thalidomide)
# [2] = compound: compound 22 (5-morpholino-thalidomide)
# [3] = compound: compound 33 (diphenyl IMiD analogue)
# 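Note: pooled lentiviral library of zinc finger degron-EGFP fusions in mCherry-positive Jurkat cells, FACS-sorted after compound exposure, with degron abundance counted by next-generation sequencing.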
Sequence,log2 fold change of degron read counts [1],log2 fold change of degron read counts [2],log2 fold change of degron read counts [3],log2 fold change of degron read counts (compound: thalidomide)
"LSCNQCGFVCTQKGNLLRHIKL [46L_47S_49N_50Q_52G_53F_54V_55C_67L_, Q9UKT9]",-2.24,-2.61,-2,-2.24
"FCCPVCGACFTQKGNLLRHIKL [46F_47C_49P_50V_52G_53A_54C_55F_67L_, Q9UKT9]",2.37,1.98,2.99,2.06
"FACPVCGACFTQKGNLLRHIKL [46F_47A_49P_50V_52G_53A_54C_55F_67L_, Q9UKT9]",3.39,1.64,1.85,0.646
"FSCPVCGACFTQKGNLLRHIKL [46F_47S_49P_50V_52G_53A_54C_55F_67L_, Q9UKT9]",2.64,1.8,2.73,1.07
"FVCDVCGACFTQKGNLLRHIKL [46F_47V_49D_50V_52G_53A_54C_55F_67L_, Q9UKT9]",-1.45,-0.0454,0.676,0.186
"FGCPVCGACFTQKGNLLRHIKL [46F_47G_49P_50V_52G_53A_54C_55F_67L_, Q9UKT9]",3.88,3.16,2.81,1.1
"FDCPVCGACFTQKGNLLRHIKL [46F_47D_49P_50V_52G_53A_54C_55F_67L_, Q9UKT9]",1.39,-0.358,1.46,1.34
"FFCPVCGACFTQKGNLLRHIKL [46F_47F_49P_50V_52G_53A_54C_55F_67L_, Q9UKT9]",3,3.34,2.16,1.3
"FHCDVCGACFTQKGNLLRHIKL [46F_47H_49D_50V_52G_53A_54C_55F_67L_, Q9UKT9]",0.383,0.3,-1.01,-2.43
"FWCDVCGACFTQKGNLLRHIKL [46F_47W_49D_50V_52G_53A_54C_55F_67L_, Q9UKT9]",2.78,3.47,1.12,-0.931
"FMCPVCGACFTQKGNLLRHIKL [46F_47M_49P_50V_52G_53A_54C_55F_67L_, Q9UKT9]",-0.624,0.321,2.31,0.962
"FRCPVCGACFTQKGNLLRHIKL [46F_47R_49P_50V_52G_53A_54C_55F_67L_, Q9UKT9]",-0.619,0.101,1.52,0.981
"FVCPVCGACFTQKGNLLRHIKL [46F_47V_49P_50V_52G_53A_54C_55F_67L_, Q9UKT9]",-0.46,1.87,2.08,2.53
"FFCDQCGAEFTQKGNLLRHIKL [46F_47F_49D_50Q_52G_53A_54E_55F_67L_, Q9UKT9]",-0.653,-1.5,-2.48,-2.75
"FACPVCGAFFTQKGNLLRHIKL [46F_47A_49P_50V_52G_53A_54F_55F_67L_, Q9UKT9]",1.92,-0.0365,0.632,-0.719
"FECPICGHEFTQKGNLLRHIKL [46F_47E_49P_50I_52G_53H_54E_55F_67L_, Q9UKT9]",-3.46,-3.29,-1.58,-1.82
"FLCEICGRRFTQKGNLLRHIKL [46F_47L_49E_50I_52G_53R_54R_55F_67L_, Q9UKT9]",-1.65,-2.28,-1.89,-0.0712
"FLCNVCGASFTQKGNLLRHIKL [46F_47L_49N_50V_52G_53A_54S_55F_67L_, Q9UKT9]",-1.47,-1.87,-0.611,-0.827
